The source of these data is PubChem BioAssay (NCI).

Molecules are shown by their SMILES. Compounds without any hit were thinned out: in the full panel of roughly 79,000, 15% have a hit. Calls of active or inactive are those of the source. Cut-off read from the data, not from the text of the source: active = growth inhibition above about 70%; inactive = the rest.

The assay is described as follows: NCI Yeast Anticancer Drug Screen. Data for the mlh1 rad18 strain (AID 175). As to conditions: S. cerevisiae mlh1 rad18 strain growth inhibition; at 50.0 µM; active compounds read high. Put shortly:
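Inhibition values reflect reduced growth of mutant yeast versus vehicle-treated controls following compound exposure; the mutations affect DNA damage repair.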
As to `CC(C)(C)C1CCC(O)(CSc2ccccc2)CC1` (stereo not given), the growth inhibition is -10.6% (inactive). In the case of `Cc1cc(C)c(C(=O)CC(C)C)c(C)c1`, the growth inhibition is -4.2% (inactive). Take `CCc1ccc(/C(C#N)=C/c2ccccc2Cl)cc1`: the growth inhibition is 27.1% (inactive). Regarding `CN(C)CCN1CCc2c([nH]c3ccccc23)C1c1cccnc1` (stereo not given), the growth inhibition is -38.2% (inactive). Under `CNc1ncnc2c1c(C(N)=S)cn2C1OC(CO)C(O)C1O` (stereo not given) stands 12.5% (inactive); under `CC(=O)Nc1ccc(N(C)C)cc1Cl`, -16.1% (inactive); under `O=C(Nc1ccccc1)c1ccc(I)cc1`, -25.3% (inactive). Under `CCCCCCCCCC(=O)N/N=C\c1cccc2ccccc12` stands 16.9% (inactive); under `O=C(O)c1cc(O)c(C(=O)O)cc1O`, 0.3% (inactive); under `COc1ccc2[nH]c(C(F)(F)F)cc(=O)c2c1`, 14.8% (inactive).

Take `CCCCN=Cc1ccc(Cl)cc1`: the growth inhibition was -6% (inactive). In the case of `O=C1c2ccccc2C(=O)N1C/C(Cl)=C/Cl`, the growth inhibition was -22.6% (inactive). Turning to `CCCCCCCCCCCCCCCCN=C1C=Cc2ccccc2C1=NCCCCCCCCCCCCCCCC`, the growth inhibition is 4.4% (inactive). Take `CC(=O)OC1=C(C)C2=C3OC(=O)C(C)=C3CC[C@@]2(C)CC1`: the growth inhibition is 6.95% (inactive).

On to `O=C(CCC(=O)OCC1CCCO1)OCC1CCCO1` (stereo not given), for which the growth inhibition was -2.8% (inactive). Under `C=CCCCC(C#N)c1ccc2c(c1)OCO2` (stereo not given) stands -15.2% (inactive); under `CCCCOc1cc(C(=O)O)ccc1[N+](=O)[O-]`, -3.1% (inactive). To `CSC(=Nc1ccc([N+](=O)[O-])cc1C#N)NC(=O)c1ccccc1` belongs 9.55% (inactive); to `Cc1ccc2[nH]c(=O)cc(C)c2c1`, 30.8% (inactive).

Consider `COc1ccc(C(O)(CCN2CCOCC2)c2ccc3c(c2)OCO3)cc1` (stereo not given), for which the growth inhibition is -0.3% (inactive).

Take `CCN(CC)c1ccc(N=C2C=C(C(=O)Nc3ccc(C(=O)O)cc3)C(=O)c3ccccc32)c(C)c1`: the growth inhibition is -18.2% (inactive).

For `NNC(=O)c1cccc2c1Oc1ccccc1S2`, the growth inhibition was 25.1% (inactive). Regarding `O=C(NN=C1c2ccccc2-c2ccccc21)C(F)(F)F`, the growth inhibition is 21.9% (inactive). To `O=C1CC23CC(=O)CC2(C1)c1ccccc1C3=O` (stereo not given) belongs 13.7% (inactive); to `CSC(=NNC(N)=O)SC`, 5.4% (inactive).

Take `CC(=O)N(CCCc1ccccc1)C(C)(C)C`: the growth inhibition was 6.15% (inactive). Under `O=C(NC1C2CC3CC(C2)CC1C3)c1cc(/C=C/c2ccccc2)[nH]c(=S)n1` (stereo not given) stands 14.3% (inactive); under `CCOC(=O)Cc1ccc2c(c1)sc1nc(-c3ccc(OC)cc3)cn12`, 18.6% (inactive). On to `CN(C)CCN1CC2C3CCCCC3=C3CCCCC3C2C1` (stereo not given), for which the growth inhibition was 37.9% (inactive).

For the compound `CNC(C)C#N` (stereo not given), the growth inhibition was -11.6% (inactive). To `Nc1c(Cl)cnn2nnnc12` belongs -4.25% (inactive); to `CSCCNC(=O)CS(=O)(=O)c1ccc(N)cc1`, -14.9% (inactive). As to `N#CCCS(=O)(=O)O`, the growth inhibition was 13.8% (inactive). To `COCCNc1ccc([N+](=O)[O-])cc1[N+](=O)[O-]` belongs 7.1% (inactive); to `FC(F)(F)c1cccc(N=Cc2ccc(C=Nc3cccc(C(F)(F)F)c3)cc2)c1`, 1.35% (inactive). To `CO[C@@H]1C[C@H]2[C@@H]3CC[C@H]([C@H](C)COC(C)=O)[C@@]3(C)CC[C@@H]2[C@@]2(C)CC[C@H]3C[C@]312` belongs 5.4% (inactive); to `CCCCC(C=O)(CC)CCC#N` (stereo not given), 42.2% (inactive); to `CCCCCC(=O)/C=C/Sc1n[nH]c(=O)[nH]c1=O`, 62.1% (inactive). Regarding `CC(=O)c1nc2ccccc2n1CC(=O)c1ccc([N+](=O)[O-])cc1`, the growth inhibition is -8.1% (inactive).

Turning to `CCOC(=O)C(=O)C1CC(c2ccccc2)=NNC1=O` (stereo not given), the growth inhibition was 26.2% (inactive).
